Data from PubChem BioAssay AID1159580 (chemical genetic matrix, 2015).
Values joined by “and” are separate entries in the source; they are usually repeats but may differ in a detail not shown here. Equal entries are not always repeated. Hit rate of the full screen: of about 5,500 compounds, about 2,000 (36%) were called active. Not shown: some 18% with an inconclusive outcome. Rule as the data show it: active = normalized growth mostly below about 0.91 (no sharp cut-off); inconclusive = no clear call, values can overlap the other calls; inactive = mostly above about 0.92. The list shows a part of the results.

Experiment: chemical genetic growth profiling, strain panel (AID 1159580);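 also: tested at 20 µM; growth read once vehicle control cultures reached saturation at 30 °C; 1 = growth at the plate median or of vehicle wells; lower values mean less growth of the strain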
Conditions: S. cerevisiae deletion strains, growth OD

Measured: normalized growth

CC1(C)S[C@@H]2[C@H](NC(=O)[C@H](N)c3ccccc3)C(=O)N2[C@H]1C(=O)O
inactive: locus YAL021C, strain ccr4, stronger effect = lower value 0.98 | locus YAL026C, strain drs2, stronger effect = lower value 0.971 | locus YAL030W, strain snc1, stronger effect = lower value 0.987 | locus YBL061C, strain skt5, stronger effect = lower value 0.973 | locus YBR009C, strain hhf1, stronger effect = lower value 1 | locus YBR021W, strain FUR4, stronger effect = lower value 1.01 | locus YBR023C, strain chs3, stronger effect = lower value 0.967 | locus YBR171W, strain sec66, stronger effect = lower value 0.977 | locus YBR229C, strain ROT2, stronger effect = lower value 1.01 | locus YBR231C, strain swc5, stronger effect = lower value 0.999 | locus YBR279W, strain paf1, stronger effect = lower value 0.954 | locus YCL011C, strain gbp2, stronger effect = lower value 0.95 | locus YCL016C, strain dcc1, stronger effect = lower value 0.942 | locus YCL029C, strain bik1, stronger effect = lower value 0.998 | locus YCL061C, strain MRC1, stronger effect = lower value 0.973 | locus YCL069W, strain vba3, stronger effect = lower value 0.98 | locus YCR088W, strain abp1, stronger effect = lower value 0.975 | locus YDL005C, strain med2, stronger effect = lower value 0.979 | locus YDL035C, strain GPR1, stronger effect = lower value 1.02 | locus YDL040C, strain nat1, stronger effect = lower value 0.971 | locus YDL074C, strain BRE1, stronger effect = lower value 1.01 | locus YDL101C, strain DUN1, stronger effect = lower value 1.01 | locus YDL134C, strain PPH21, stronger effect = lower value 1.01 | locus YDL185W, strain tfp1, stronger effect = lower value 1 | locus YDL192W, strain arf1, stronger effect = lower value 1.03 | locus YDR001C, strain nth1, stronger effect = lower value 0.971 | locus YDR069C, strain doa4, stronger effect = lower value 0.965 | locus YDR101C, strain arx1, stronger effect = lower value 1.01 | locus YDR137W, strain rgp1, stronger effect = lower value 0.945 | locus YDR150W, strain NUM1, stronger effect = lower value 1.02 | locus YDR159W, strain sac3, stronger effect = lower value 0.981 | locus YDR162C, strain NBP2, stronger effect = lower value 1.03 | locus YDR195W, strain ref2 0.961 | locus YDR297W, strain sur2, stronger effect = lower value 0.976 | locus YDR318W, strain mcm21, stronger effect = lower value 1.01 | locus YDR334W, strain swr1, stronger effect = lower value 0.961 | locus YDR335W, strain msn5, stronger effect = lower value 0.948 | locus YDR388W, stronger effect = lower value 1 | locus YDR392W, strain spt3, stronger effect = lower value 0.888 | locus YDR502C, strain sam2, stronger effect = lower value 1.01 | locus YEL003W, strain gim4, stronger effect = lower value 0.98 | locus YEL037C, strain rad23, stronger effect = lower value 0.979 | locus YEL061C, strain CIN8 (second series), stronger effect = lower value 0.97 | locus YEL061C, strain CIN8, stronger effect = lower value 1.01 | locus YER015W, strain faa2, stronger effect = lower value 0.961 | locus YER016W, strain bim1, stronger effect = lower value 0.955 | locus YER110C, stronger effect = lower value 0.991 | locus YER111C, strain swi4, stronger effect = lower value 0.96 | locus YER155C, strain BEM2 (second series), stronger effect = lower value 1.03 | locus YER155C, strain BEM2, stronger effect = lower value 1 | locus YER167W, strain BCK2, stronger effect = lower value 1.01 | locus YFR010W, strain ubp6, stronger effect = lower value 0.996 | locus YGL078C, strain dbp3, stronger effect = lower value 0.999 | locus YGL086W, strain mad1, stronger effect = lower value 1 | locus YGL167C, strain pmr1, stronger effect = lower value 0.987 | locus YGL173C, strain kem1, stronger effect = lower value 0.984 | locus YGL227W, strain vid30, stronger effect = lower value 0.974 | locus YGL240W, strain doc1, stronger effect = lower value 0.991 | locus YGL248W, strain PDE1, stronger effect = lower value 1.02 | locus YGL253W, strain hxk2, stronger effect = lower value 0.944 | locus YGR135W, strain pre9, stronger effect = lower value 1.01 | locus YGR229C, strain SMI1, stronger effect = lower value 1.03 | locus YGR252W, strain gcn5, stronger effect = lower value 1.03 | locus YHR013C, strain ard1, stronger effect = lower value 0.938 | locus YHR027C, strain rpn1, stronger effect = lower value 0.97 | locus YHR030C, strain SLT2, stronger effect = lower value 1.01 and 1.03 | locus YHR079C, strain IRE1 (second series), stronger effect = lower value 1 | locus YHR079C, strain IRE1, stronger effect = lower value 1.03 | locus YHR094C, strain hxt1, stronger effect = lower value 0.994 | locus YHR129C, strain ARP1, stronger effect = lower value 1.01 | locus YHR142W, strain chs7, stronger effect = lower value 0.924 | locus YHR200W, strain rpn10, stronger effect = lower value 1 | locus YIL066C, strain RNR3, stronger effect = lower value 1.03 | locus YIL073C, strain SPO22, stronger effect = lower value 1.04 | locus YIL125W, strain kgd1, stronger effect = lower value 1 | locus YIR030C, strain dcg1, stronger effect = lower value 1.01 | locus YJL092W, strain hpr5, stronger effect = lower value 0.973 | locus YJL095W, strain BCK1 (second series), stronger effect = lower value 0.989 | locus YJL095W, strain BCK1, stronger effect = lower value 1.01 and 1.04 | locus YJL115W, strain asf1, stronger effect = lower value 0.94 | locus YJL129C, strain trk1, stronger effect = lower value 0.913 | locus YJL134W, strain LCB3, stronger effect = lower value 1.01 | locus YJL154C, strain vps35, stronger effect = lower value 0.97 | locus YJL164C, strain tpk1, stronger effect = lower value 0.977 | locus YJL166W, strain qcr8, stronger effect = lower value 0.998 | locus YJL168C, strain set2, stronger effect = lower value 1 | locus YJL187C, strain SWE1 (second series), stronger effect = lower value 1 | locus YJL187C, strain SWE1, stronger effect = lower value 0.988
